Compound activity from PubChem.
Shown are actives, neighbours in structure and some others; about 0.92% of the full set was active somewhere.
WRN inhibitor: WRN helicase (human) inhibition | Potency, µM (series often up to 114 µM), for inactives: top-dose activity change, negative = inhibition, usual class: inhibitors | 360,000 compounds, 0.46% hits | WRN helicase unwinding, fluorescent forked duplex, kinetic; note: nearly all actives have a fitted effect of over 55% in size
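Enzyme (20 nM final) and test compound sit together 15 min at room temperature before substrate addition. Substrate is a single-forked duplex oligonucleotide (100 nM) labelled with fluorophore and quencher, with 2 mM ATP; helicase unwinding raises red fluorescence, read kinetically.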
L3MBTL1 block: inhibitors of human L3MBTL1; 230,000 compounds, 0.66% hits; AlphaScreen L3MBTL1–H3K9me1 peptide binding; Potency, µM (titrated, usually from 57.1 µM), without a hit: top-dose activity, negative = inhibition, usual class: inhibitors; Q9Y468; AID 485360; note: nearly all actives have a fitted effect of over 60% in size
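L3MBTL1 (50 nM) pre-complexed 30 min with biotinylated H3(1-15)K9me1 peptide (75 nM), then compounds added for 30 min at room temperature; AlphaScreen streptavidin donor/nickel chelate acceptor beads (10 ug/mL final) read after 30 min dark incubation.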
RECQ1 helicase: RECQ1 (human) helicase inhibition. 240,000 compounds, 0.54% hits. Potency, µM (titrated, usually from 57.3 µM), for inactives: at the top dose activity, negative = inhibition, usual class: inhibitors. AID 2549. RECQ1 DNA unwinding, red fluorescence kinetic read;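 note: plate controls were vehicle for no effect and no enzyme for full effect; nearly all actives have a fitted effect of over 30% in size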
Target sequence (P46063 whole entry, looked up): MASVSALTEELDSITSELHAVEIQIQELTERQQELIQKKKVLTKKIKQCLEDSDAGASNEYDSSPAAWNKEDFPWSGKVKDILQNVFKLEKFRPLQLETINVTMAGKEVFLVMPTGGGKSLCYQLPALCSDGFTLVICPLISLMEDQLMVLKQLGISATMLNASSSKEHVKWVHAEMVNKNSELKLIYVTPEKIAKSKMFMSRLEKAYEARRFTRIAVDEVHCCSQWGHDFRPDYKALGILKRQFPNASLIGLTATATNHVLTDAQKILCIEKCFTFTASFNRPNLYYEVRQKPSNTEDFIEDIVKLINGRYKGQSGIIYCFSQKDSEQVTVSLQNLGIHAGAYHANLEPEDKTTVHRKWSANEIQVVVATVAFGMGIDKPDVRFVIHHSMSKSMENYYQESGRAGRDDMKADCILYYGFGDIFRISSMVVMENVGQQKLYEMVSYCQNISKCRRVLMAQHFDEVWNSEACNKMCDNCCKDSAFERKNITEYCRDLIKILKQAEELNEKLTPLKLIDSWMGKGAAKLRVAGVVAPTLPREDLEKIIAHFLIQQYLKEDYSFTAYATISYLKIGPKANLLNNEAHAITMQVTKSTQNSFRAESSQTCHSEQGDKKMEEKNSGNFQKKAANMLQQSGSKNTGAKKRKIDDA
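RECQ1T1 50 nM; forked duplex (20 bp + 30-nt ss tails) 200 nM, ATP 2 mM final; pH 8.0, 2 mM MgCl2, 2.5 ug/ml poly(dI-dC); 15 min compound preincubation; discontinuous kinetic read over 2 h at RT.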
APEX1 inh: APE1 (human) endonuclease inhibition; 350,000 compounds, 0.35% hits; Potency, µM (doses to about 65.8 µM), for the others: at the top dose activity change, negative = inhibition, most hits filed as inhibitors; P27695; AID 2517; recombinant APE1, TAMRA/BHQ-2 abasic DNA cleavage fluorescence;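 note: plate controls were vehicle for no effect and reference inhibitor for full effect; nearly all actives have a fitted effect of over 55% in size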
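0.75 nM APE1 + cpd, 15 min RT; start w/ 50 nM TAMRA/BHQ-2 THF-abasic dsDNA; kinetic fluor 525/598 nm ×3 reads @60 s; Δ(read3−read1); normalized to DMSO and NSC13755 control wells.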
BLM inh: Bloom syndrome helicase (human) inhibition | Potency, µM (doses to about 56.1 µM), for inactives: top-dose activity change, negative = inhibition, hits mostly inhibitors | 350,000 compounds, 0.2% hits | P54132 | recombinant BLM DNA unwinding, fluorescence dequenching;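 note: plate controls were vehicle for no effect and no enzyme for full effect; nearly all actives have a fitted effect of over 35% in size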
Starred values were filed as active, the others as inactive; i = inactive; ? = inconclusive; / = no result shown; [ ] = remark or other dose. Calls come from the whole dose curve; as a rule, active = well fitted curve in the direction sought with a large enough effect; inconclusive = small, poorly fitted or top-dose-only effect, or another doubt; inactive = no such curve, though single readings can be large; an effect the other way counts as inactive or inconclusive. Unless noted, % is set by controls: 0 for no effect and ±100 for the full control effect; potency is the fitted concentration of half-maximal effect.

SMILES	WRN inhibitor	L3MBTL1 block	RECQ1 helicase	APEX1 inh	BLM inh
CCCN(CCC)C1=N/C(=C\c2ccco2)C(=O)N1c1ccccc1	-3%	/	28µM*	-3%	-11%
O=C1/C(=C\c2ccco2)SC(=S)N1Cc1ccccc1	-15%	-26%	32µM*	?	-22%
COc1cccc2c1C(=O)c1c(O)c3c(c(O)c1C2=O)C[C@@](O)(C(=O)CO)C[C@@H]3O[C@@H]1C[C@H](N)[C@H](O)[C@H](C)O1	/	/	16µM*	14µM*	25µM*
C=C(CN(C)C)C(=O)c1ccc(C)cc1C	18µM*	/	/	/	/
O=C(O)c1ccc(COc2ccc3ccccc3c2/C=C2/NC(=O)N(Cc3ccc(F)cc3)C2=O)cc1	79µM*	?	i	-2%	?
O=C(O)C1OC(Oc2c(-c3ccc(O)c(O)c3)oc3cc(O)cc(O)c3c2=O)C(O)C(O)C1O (stereo unspecified)	?	?	-21%	7.1µM*	1%
COc1cc(OC)c(NC(=O)Nc2cc(C)on2)cc1Cl	/	/	10%	-1%	1%
O=C(O)C1Sc2[nH]c(=O)sc2C2c3ccc(O)cc3OC(=O)C12 (stereo unspecified)	25µM*	-2%	28%	-8%	-16%
CN(O)/C=c1/ccc2c(n1)C(=O)C=CC=2	-1%	20µM*	-1%	10%	1%
CC[N+]1=C(C)C(C)(C)c2cc(C)ccc21	?	/	25µM*	10µM*	-10%
O=C(COc1cccnc1[N+](=O)[O-])Nc1cccc2ccccc12	-3%	-9%	/	4%	/
COc1cc2c(=O)n(CCc3ccccc3)c(=O)n(CC(=O)Nc3ccccc3)c2cc1OC	/	/	/	/	0%
COc1cccc(-n2nnnc2S(C)(=O)=O)c1	50µM*	/	-12%	-1%	-3%
c1cnc2c(c1)ccc1cccnc12	-6%	3.2µM*	-5%	-1%	17%
O=C(Cn1cnc([N+](=O)[O-])n1)N/N=C/c1ccccc1O	0%	?	-8%	1%	1%
CSCC[C@H](NC(=O)[C@H](Cc1c[nH]c2ccccc12)NC(=O)CCNC(=O)OC(C)(C)C)C(=O)N[C@@H](CC(=O)O)C(=O)N[C@@H](Cc1ccccc1)C(N)=O	/	/	-11%	4%	3%
CCNC(=O)[C@@H]1CCCN1C(=O)[C@H](CCCN=C(N)N)NC(=O)[C@H](CC(C)C)NC(=O)[C@@H](Cc1c[nH]c2ccccc12)NC(=O)[C@H](Cc1ccc(O)cc1)NC(=O)[C@H](CO)NC(=O)[C@H](Cc1c[nH]c2ccccc12)NC(=O)[C@H](Cc1cnc[nH]1)NC(=O)[C@@H]1CCC(=O)N1	/	/	/	/	26%
CO[C@H]1[C@@H](OC(N)=O)[C@H](O)[C@@H](Oc2ccc3c(O)c(NC(=O)c4ccc(O)c(CC=C(C)C)c4)c(=O)oc3c2C)OC1(C)C	/	/	-9%[25.9 µM]	/	-12%[21.4 µM]
CC(=O)NC[C@@H]1CN(c2ccc(N3CCOCC3)c(F)c2)C(=O)O1	/	/	/	/	5%
COc1cc(SC)ccc1C(=O)N1CCC(Cc2ccccc2)CC1	/	/	-11%	-3%	-9%
COc1ccc(/C=N\NC(=O)c2ccc([N+](=O)[O-])c(C)c2)cc1COc1ccccc1C(N)=O	?	/	/	-32%	?
Cc1nnsc1C(=O)N/N=C/c1ccc2ccccc2c1O	-22%	2µM*	-2%	1%	-3%
O=C1CC(=O)NC(SCC(=O)Nc2ccccc2[N+](=O)[O-])=N1	40µM*	/	/	-42%	-17%
COc1ccc(C2=Nn3c(nnc3-c3ccccc3C(F)(F)F)SC2)cc1OCC1CC1	/	/	/	0%	/
Cc1[nH]nc2c1C(c1ccc(F)cc1)C(C#N)=C(N)O2 (stereo unspecified)	-3%	-5%	-14%	-6%	-1%
SMILES	WRN inhibitor	L3MBTL1 block	RECQ1 helicase	APEX1 inh	BLM inh
Cc1ccc(-c2nc3s/c(=C\c4ccco4)c(=O)n3n2)cc1	-15%[57.1 µM]	?	-23%	?	-10%
Cc1cc2cc3c(=O)[nH]c(=O)nc-3n(CC(O)C(O)C(O)CO)c2cc1C (stereo unspecified)	7%	/	/	/	/
O=S(=O)(O)c1ccc(N=Nc2ccccc2)cc1	-10%	-6%	i	-9%	-2%
O=C(O)C(S)[C@@H](S)C(=O)O (stereo partly specified)	/	/	i	14µM*	4%
COc1ccc(NC(=O)CC(NCc2ccccn2)C(=O)O)cc1 (stereo unspecified)	0%	14µM*	-3%	-2%	3%
Cc1cccn2c(=O)c3cc(C#N)c(=O)n(-c4nnc(SCc5ccc(Cl)cc5)s4)c3nc12	/	/	/	/	-13%
Cc1[nH]c(/C=C2/C(=O)Nc3ccc(S(=O)(=O)Cc4c(Cl)cccc4Cl)cc32)c(C)c1C(=O)N1CCCC1CN1CCCC1 (stereo unspecified)	/	/	-19%	?	?
Nc1cc2nsnc2cc1Br	?	16µM*	?	?	4µM*
O=C(CN1C(=O)/C(=C\c2ccco2)SC1=S)Nc1ccc(O)cc1C(=O)O	50µM*	/	/	-39%	5%
Cc1ccc(-n2cccc2/C=C2/C(=N)N3C(=NC2=O)SN=C3S(C)(=O)=O)cc1	?	?	25µM*	?	-27%
CN=c1scc(-c2ccccc2F)n1/N=C/c1ccc(O)c(O)c1O	56µM*	3.5µM*	7.9µM*	10µM*	?
CN(C)c1ccc(C(=S)Nc2ccccc2)cc1	-9%	-22%	6%	-1%	-1%
CCN(CCO)c1ncnc2c1sc1nc(C(C)C)c3c(c12)CC(C)(C)OC3	-8%	36%	-10%	3%	-1%
CCOc1ccc(C(=O)Nc2cc(-c3nc4ccccc4[nH]3)ccc2C)cc1[N+](=O)[O-]	-11%	-6%	-19%	5%	-11%
O=C(Cn1cnc([N+](=O)[O-])n1)N/N=C/c1cc(Cl)ccc1O	-31%[57.1 µM]	18µM*	-7%	1%	0%
COc1ccccc1/C=C/c1nc(C#N)c(NC2CCCCC2)o1	/	/	/	/	-6%
O=C(CCN1C(=O)/C(=C\c2ccco2)SC1=S)Nc1ccc(C(=O)O)c(O)c1	50µM*	/	/	?	-8%
COc1cc2c(cc1OC)C(c1ccc(Cl)cc1)N(c1cccc(C#N)c1)C(=O)C2 (stereo unspecified)	/	/	/	/	-3%
C=CC#CC[N+]1(CC#Cc2ccccc2)CCOCC1	22µM*	10%	-19%	2%	72%
O=C(Cn1nc2ccccc2n1)N/N=C/c1cc([N+](=O)[O-])ccc1O	-20%[57.1 µM]	7.9µM*	3%	-1%	1%
CC(/C=C1\SC(=S)N(CCC(=O)Nc2cccc(C(=O)O)c2)C1=O)=C\c1ccccc1	79µM*	/	/	38%	-17%
Cc1c(Br)c(=O)oc2c(Br)c(O)ccc12	-4%	-29%	2%	?	9%
O=C1/C(=C\c2ccco2)CCC/C1=C\c1ccco1	16µM*	3.5µM*	-6%	?	?
CN1CCN(C(c2ccccn2)c2cc(Cl)c3cccnc3c2O)CC1 (stereo unspecified)	-6%	14µM*	-3%	0%	-6%
CN1CCN(C(=O)C2CCCN(S(=O)(=O)c3ccc(Br)cc3)C2)CC1 (stereo unspecified)	-21%	/	/	18%	-5%
O=C1C(SCCO)=C(SCCO)C(=O)c2ccccc21	79µM*	?	?	?	8.9µM*
CC(=O)NC(c1cccs1)c1cc([N+](=O)[O-])c2cccnc2c1O (stereo unspecified)	-22%	10µM*	i	-1%	-22%
